Assay results published in PubChem BioAssay.
Values joined by “and” are separate entries in the source; they are usually repeats but may differ in a detail not shown here. Equal entries are not always repeated. Where a structure was tested more than once in an assay, its records may differ in their call. Active and inactive are the calls of the source.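 Rule for the calls, unless noted: active = compounds whose cell count with miR-34 switched on is under 0.7 times the count with it off; inactive = the rest.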

Tests used:
[1] = sensitizers of A549 cells to miR-34 induction, primary screen, imaging, A549 dox-inducible miR-34, nuclei and caspase counts (AID 1347080); settings: A549 miR-34 inducible, Hoechst nuclei count, 48 h; note: test concentration not given here
[2] = survival rescue of mitochondrial mutant cells in low glucose, primary screen, MELAS cybrids, Rieske KO mouse fibroblasts, CellTiter-Glo (AID 1508586;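 active = mean z-score across replicates of 1.96 or higher in either the MELAS or the Rieske mutant cell line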;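 note: test concentration not given here; z relative to plate mean and SD of compound and empty wells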)
[3] = viability rescue of complex I mutant cybrids, primary screen, cell-based, galactose medium, ATP luminescence (AID 1645843;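 active = z-score of at least 1.8 in each of two replicates, scored against plate mean and spread of sample wells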;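 note: positive z means more ATP and so rescue of galactose-driven cybrid death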); settings: complex I mutant cybrid cells, 72 h, stronger effect = higher value
[4] = stronger effect = lower value, cell number ratio, induced over uninduced
[5] = measured here: relative caspase fold change +Dox/-Dox
[6] = measured here: total cells with miR-34 induction, stronger effect = lower value
[7] = measured here: total cells without miR-34 induction
[8] = MELAS cybrid survival, CellTiter-Glo 48 h, stronger effect = higher value
[9] = Rieske KO mouse fibroblast survival, CellTiter-Glo 72 h

Row | SMILES | fold change [1, 4] | fold change [1, 5] | cell count [1, 6] | cell count [1, 7] | z-score [2, 8] | z-score [2, 9] | z-score [3]
1 | CN1CCN(Cc2ccc3sccc3c2)CC1CCO (configuration not stated) | 0.86 (inactive) | 1.5 | 8240 | 9580 | 0.0101 (inactive) | -0.424 | -0.48 (inactive)
2 | CCOc1ccc(C=C2NCCc3cc(OCC)c(OCC)cc32)cc1OCC | 0.846 (inactive) | 0.801 | 4950 | 5850 | -1.41 (inactive) | -0.0245 | -2.65 (inactive)
3 | CCCN1CCCCC1C(=O)Nc1c(C)cccc1C (configuration not stated) | 0.891 (inactive) and 0.942 (inactive) | 1.17 and 1.76 | 9320 and 9310 | 10500 and 9880 | 0.0955 (inactive) | -0.512 | 0.57 (inactive)
4 | O=C(O)c1ccc(-c2ccc(F)cc2)cc1 | 0.935 (inactive) | 1.32 | 7840 | 8390 | -0.835 (inactive) | -0.109 | 0.26 (inactive)
5 | CCn1nccc1NC(=O)Cn1cc(-c2ccc(C(=O)N3CCCC3)cn2)cn1 | 0.832 (inactive) | 1.64 | 7850 | 9430 | 0.812 (inactive) | -0.539 | -0.57 (inactive)
6 | Cc1nc(C)c(-c2ccnc(N)n2)s1 | 0.869 (inactive) | 0.21 | 8060 | 9270 | 0.483 (inactive) | -0.306 | -0.255 (inactive)
7 | O=C1CCC(CC(=O)N2CCc3[nH]nc(-c4ccc5c(c4)OCO5)c3C2)N1 (configuration not stated) | 0.953 (inactive) | 1.24 | 9140 | 9600 | -0.575 (inactive) | -0.976 | -0.52 (inactive)
8 | CCn1ncc2[nH]c(-c3cnn(C)c3-c3ccccc3)nc21 | 0.88 (inactive) | 1.89 | 8480 | 9640 | -0.346 (inactive) | -0.221 | -0.49 (inactive)
9 | Cc1ccc(CN2CCN(c3ncnc4sccc34)CC2=O)cc1 | 0.911 (inactive) | 1.87 | 4200 | 4610 | -0.0356 (inactive) | -0.417 | 3.8 (active)
10 | COc1ccc2c(C(=O)N(C)Cc3nonc3C)cc(-c3cnn(C)c3)nc2c1 | 0.963 (inactive) | 1.42 | 8090 | 8400 | -0.189 (inactive) | -0.423 | -0.54 (inactive)
11 | CCn1cnc(NC(=O)N(C)CC2Cc3ccccc3O2)n1 (configuration not stated) | 0.971 (inactive) | 1.16 | 9520 | 9810 | -0.133 (inactive) | -0.0873 | -0.62 (inactive)
12 | Cc1nsc(NC(=O)N[C@@H]2CCCC[C@H]2c2ccccc2)n1 | 0.821 (inactive) | 1.15 | 7510 | 9150 | 0.535 (inactive) | -0.546 | 1.12 (inactive)
13 | O=C(O)c1ccc2ccccc2n1 | 0.876 (inactive) | 0.492 | 7890 | 9000 | -1.05 (inactive) | -0.692 | 0.485 (inactive)
14 | CCc1nc(NC(=O)NCCc2nc(-c3ccc(C)cc3)no2)nn1C | 0.835 (inactive) | 1.88 | 7240 | 8670 | 1.58 (inactive) | -0.075 | 2.27 (active)
15 | O=C(NN=Cc1cc(Br)c(O)c(Br)c1O)c1cccc(Br)c1 | 0.911 (inactive) | 0.461 | 2930 | 3220 | 1.44 (inactive) | 0.907 | -2.57 (inactive)
16 | CN1CCN(Cc2cccc3cccnc23)CC1CCO (configuration not stated) | 0.928 (inactive) | 1.86 | 8360 | 9010 | 0.709 (inactive) | -1.63 | -0.585 (inactive)
17 | c1ccc(NCc2cccnc2)cc1 | 0.876 (inactive) | 1.56 | 8370 | 9560 | -0.153 (inactive) | -0.0248 | 0.545 (inactive)
18 | CC(c1cccc(O)c1)N(C)C (configuration not stated) | 0.895 (inactive) | 0.805 | 8630 | 9640 | -0.0784 (inactive) | -0.273 | 0.205 (inactive)
19 | O=C(O)CCc1c[nH]c2ccccc12 | 0.896 (inactive) | 0.538 | 8830 | 9860 | 0.524 (inactive) | -0.334 | 0.56 (inactive)
20 | O=C(Nc1cccc(-c2nn[nH]n2)c1)c1cccc(F)c1 | 0.949 (inactive) | 0.795 | 8970 | 9450 | 1.21 (inactive) | -0.523 | 0.385 (inactive)
21 | COc1cccc2ccc(-c3nnc4ccccn34)nc12 | 0.871 (inactive) | 1.83 | 7320 | 8400 | -0.646 (inactive) | 0.957 | -0.595 (inactive)
22 | CCOC(=O)C1=C(C)NC(C)=C(C(=O)OCC)C1c1ccccc1C=CC(=O)OC(C)(C)C | 0.635 (active) and 0.971 (inactive) | 1.57 and 0.602 | 2050 and 7220 | 3220 and 7430 | -0.107 (inactive) | -0.188 | -1.44 (inactive)
23 | CC(C)C1CCC(C(=O)NC(Cc2ccccc2)C(=O)O)CC1 (configuration not stated) | 0.94 (inactive) and 0.917 (inactive) | 2.3 and 1.08 | 9290 and 9300 | 9880 and 10100 | -0.394 (inactive) | 0.0104 | 0.805 (inactive)

Row | SMILES | fold change [1, 4] | fold change [1, 5] | cell count [1, 6] | cell count [1, 7] | z-score [2, 8] | z-score [2, 9] | z-score [3]
24 | Cc1nn(C)c(C)c1-c1ccnc(N(C)Cc2cc(-c3ccccn3)no2)n1 | 0.81 (inactive) | 1.13 | 6820 | 8420 | -0.553 (inactive) | 0.716 | -0.45 (inactive)
25 | CN(CCn1cccn1)Cc1ccc(-c2nc(-c3cccnc3)cc(=O)[nH]2)cc1 | 0.951 (inactive) | 1.22 | 8710 | 9150 | -0.265 (inactive) | 0.251 | 0.18 (inactive)
26 | Cc1nn(C)c(C)c1-c1ccnc(NCCc2nc3ccc(Cl)cc3[nH]2)n1 | 0.924 (inactive) | 3.32 | 1430 | 1550 | -0.908 (inactive) | 0.453 | -0.38 (inactive)
27 | Cc1ccc2c(C(=O)N3C[C@H]4CC[C@H]3C4)cc(-c3cnn(C(C)(C)C)c3)nc2c1 | 0.854 (inactive) | 1.66 | 6940 | 8130 | -0.72 (inactive) | 0.542 | 1.56 (inactive)
28 | COc1cccc(OC)c1-c1ccc(C(=O)Nc2cccnc2)o1 | 0.893 (inactive) | 2.2 | 7930 | 8880 | 0.0755 (inactive) | 0.502 | -0.555 (inactive)
29 | O=C(Nc1cccnc1)C1CCN(C(=O)c2ccccc2Cl)CC1 | 0.886 (inactive) | 1.9 | 8890 | 10000 | 0.0994 (inactive) | -0.159 | -0.045 (inactive)
30 | Cc1nc2ccc(CN(C)c3ccc(C(=O)NC(CCC(=O)O)C(=O)O)s3)cc2c(=O)[nH]1 (configuration not stated) | 1.21 (inactive) and 1.1 (inactive) | 1.12 and 0.742 | 1780 and 1710 | 1470 and 1560 | -0.603 (inactive) | -0.121 | -1.03 (inactive)
31 | c1nc(N2CCOCC2)c2[nH]cnc2n1 | 0.913 (inactive) | 0.416 | 8460 | 9270 | -0.198 (inactive) | -0.176 | 1.15 (inactive)
32 | CN1CCC(CN(C)Cc2ccc(-c3nc(-c4ccncc4)cc(=O)[nH]3)cc2)CC1 | 0.939 (inactive) | 1.26 | 9330 | 9930 | 0.0899 (inactive) | 0.164 | -0.495 (inactive)
33 | CCCCCCCCCCCCCCCC(=O)NCC(=O)O | 0.908 (inactive) | 1.05 | 9030 | 9940 | -0.0953 (inactive) | 0.105 | 1.27 (inactive)
34 | CCc1nc(NC(=O)N(C)Cc2cccc(-n3cccn3)c2)nn1C | 0.843 (inactive) | 1.39 | 7990 | 9480 | 0.262 (inactive) | -0.471 | -0.535 (inactive)
35 | OCC(O)COc1ccc(Cl)cc1 (configuration not stated) | 0.886 (inactive) | 0.44 | 8700 | 9820 | 0.325 (inactive) | 0.457 | 0.62 (inactive)
36 | O=C1CN(c2ccc(C(F)(F)F)cn2)CCN1Cc1ccc2c(c1)OCO2 | 0.887 (inactive) | 1.52 | 8410 | 9480 | 0.169 (inactive) | -0.106 | 2.96 (active)
37 | CCc1c(C)[nH]n(-c2nn[nH]n2)c1=O | 0.897 (inactive) | 0.608 | 8110 | 9050 | -1.16 (inactive) | -0.864 | 0.055 (inactive)
38 | Nc1nc(-c2ccc(O)cc2)cs1 | 0.871 (inactive) | 0.369 | 7600 | 8730 | -0.885 (inactive) | 0.17 | 0.145 (inactive)
39 | CCc1noc(Cn2cnc3sc4c(c3c2=O)CCC(C)C4)n1 (configuration not stated) | 0.911 (inactive) | 1.55 | 8510 | 9340 | 0.0666 (inactive) | 0.0902 | -0.515 (inactive)
40 | CNc1ccnc(-c2cnn(CC(=O)Nc3cc(C)nn3C)c2)n1 | 0.867 (inactive) | 1.09 | 8660 | 9980 | -0.389 (inactive) | -1.16 | -0.515 (inactive)
41 | COc1cc(F)ccc1C(=O)N1CCc2[nH]nc(Cc3ccccc3)c2C1 | 0.845 (inactive) | 1.46 | 6700 | 7930 | 0.33 (inactive) | 0.986 | -0.125 (inactive)
42 | CN1CCN(Cc2cccc(Oc3ccccc3)c2)CC1CCO (configuration not stated) | 0.916 (inactive) | 1.42 | 8810 | 9620 | -0.228 (inactive) | -0.0315 | -0.55 (inactive)
43 | O=C(CC1=CCCCC1)NCc1ccon1 | 0.939 (inactive) | 1.22 | 9490 | 10100 | 0.26 (inactive) | -0.5 | -0.49 (inactive)
44 | CC(C)C(N)C(=O)OCCOCn1cnc2c(=O)[nH]c(N)nc21 (configuration not stated) | 0.946 (inactive) and 0.861 (inactive) | 1.94 and 0.803 | 9720 and 8030 | 10300 and 9320 | -0.311 (inactive) | 0.593 | 0.365 (inactive)
45 | CSc1ccccc1C(=O)N1CCc2[nH]nc(COc3ccccc3)c2C1 | 0.941 (inactive) | 0.435 | 8390 | 8920 | -0.515 (inactive) | 0.374 | 1.12 (inactive)
46 | NC(=O)c1ccccc1-c1cccc2ccccc12 | 0.84 (inactive) | 1.62 | 7950 | 9470 | -0.37 (inactive) | 0.135 | -0.38 (inactive)
